Screens from PubChem.
An excerpt weighted towards active compounds, which were near 1.2% of everything screened.
ABHD5-PLIN5 inh: ABHD5-PLIN5 interaction inhibitors, primary screen, cell lysate, split luciferase complementation, luminescence | 0.78% of 360,000 active | AID 602281, 2012 | inhibition, % at 4 µM | Split G. princeps luciferase complementation, 4 h | Perilipin-5 (Homo sapiens) + 1-acylglycerol-3-phosphate O-acyltransferase ABHD5 (Homo …;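 active means inhibition above the mean inhibition across every tested compound plus 3 SD, cut at about 22% in these data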
NOD2 RIPK2 PPI: NOD2-RIPK2 binding disruptors in cells, primary screen, fluorescence, CHO cells, BLA complementation | CCF4 ratio | inhibition, % at 4.98 µM | 0.38% of 360,000 active | AID 624267, 2012; in the data active means inhibition above about 21%
Target sequence (O43353 whole entry, looked up): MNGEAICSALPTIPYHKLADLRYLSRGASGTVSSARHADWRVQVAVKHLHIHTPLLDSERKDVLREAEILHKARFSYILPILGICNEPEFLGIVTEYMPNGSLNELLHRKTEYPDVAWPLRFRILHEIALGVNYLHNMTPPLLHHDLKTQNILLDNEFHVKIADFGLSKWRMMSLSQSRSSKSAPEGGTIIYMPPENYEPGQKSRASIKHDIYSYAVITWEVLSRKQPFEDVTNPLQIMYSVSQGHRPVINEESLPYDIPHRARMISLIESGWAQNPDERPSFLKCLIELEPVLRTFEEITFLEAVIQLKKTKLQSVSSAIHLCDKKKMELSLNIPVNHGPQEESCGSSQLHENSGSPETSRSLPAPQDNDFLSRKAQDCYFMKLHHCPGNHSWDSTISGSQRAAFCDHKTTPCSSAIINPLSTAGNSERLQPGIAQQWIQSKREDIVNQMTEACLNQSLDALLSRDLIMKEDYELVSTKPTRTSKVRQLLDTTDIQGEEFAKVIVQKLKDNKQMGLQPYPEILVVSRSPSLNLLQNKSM
TLR9-MyD88 block: inhibitors of TLR9-MyD88 association in cells, primary screen, cell-based, CHO, BLA complementation, fluorescence | Toll-like receptor 9 (Homo sapiens) + Myeloid differentiation primary response protein … | CCF4 FRET ratio | inhibition, % at 4.98 µM | 0.21% of 340,000 active | AID 504734, 2011;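 active means inhibition above the mean over all tested compounds plus 3 SD, cut at about 21% in these data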
TLR4 MyD88 comp: inhibitors of TLR4-MyD88 association in cells, primary screen, cell-based, HeLa CL3-4, BLA complementation, FRET ratio; Toll-like receptor 4 (Homo sapiens) + Myeloid differentiation primary response protein …; HeLa CL3-4 TLR4/MyD88 BLA complementation; inhibition, % at 8.4 µM; 0.18% of 200,000 active; AID 861, 2007; in the data active means inhibition above about 25%
TLR4 MyD88 cnf: TLR4-MyD88 association inhibitors, retest, confirmation, cell-based, HeLa CL3-4, BLA complementation, FRET ratio; inhibition, % at 8.4 µM; shares compounds with TLR4 MyD88 comp; 50% of 350 active; CCF4 FRET ratio;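 active means mean inhibition across three repeat runs above about 25% carried over from the earlier screen, limit read from the data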
BLA inh HeLa: inhibits beta-lactamase activity, counter-screen to TLR4-MyD88 binding inhibitors; shares compounds with TLR4 MyD88 comp; HeLa BLA reporter, CCF4 FRET ratio; inhibition, % at 8.4 µM; 63% of 350 active; AID 1237;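 active means mean inhibition over three repeats above about 26% taken from the earlier screen, limit read from the data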;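 further: HeLa cells stably expressing beta-lactamase reporter as counterscreen for TLR4-MyD88 inhibitors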
Hits are given with their value; - = inactive; . = no result shown.

SMILES	ABHD5-PLIN5 inh	NOD2 RIPK2 PPI	TLR9-MyD88 block	TLR4 MyD88 comp	TLR4 MyD88 cnf	BLA inh HeLa
CN[C@H]1C[C@@H](c2ccccc2)N(C(C)=O)C[C@H]1CO	-	-	.	.	.	.
O=S(=O)(Nc1cc2nc3ccccc3nc2n1Cc1ccccc1)c1ccc(Cl)cc1	-	44	-	36	33	66
COc1ccc(C(=O)OCC(=O)NCc2ccc3c(c2)OCO3)cc1S(=O)(=O)N1CCOCC1	-	-	-	.	.	.
COc1ccccc1-c1nnc(NC(=O)C(C)C)s1	-	-	-	27	-	-
O=C1COc2ccc(C(=O)COC(=O)c3cnc(Cl)c(Cl)c3)cc2N1	-	-	-	28	27	-
Cc1ccc2nc(Cl)c(/C=N/Nc3nc(C)cc(C)n3)c(=O)n2c1	-	-	-	33	-	28
CCCCCCCn1c2c(c(=N)c3ccccc31)CCC2	-	-	-	28	30	34
CC1=NNC(=O)C1CC(=O)N/N=C/C(Br)=C/c1ccccc1 (stereo not drawn)	-	-	.	.	.	.
O=[N+]([O-])c1ccc(NN=C(Oc2ccccc2)c2ccc([N+](=O)[O-])cc2)cc1	-	-	-	.	.	.
CC(C)N(c1ccccc1)c1ccc(NC(=O)COC(=O)CCN2C(=O)c3cccc([N+](=O)[O-])c3C2=O)cc1	-	-	-	25	-	-
Clc1ccc(CSc2nnc(CN3CCOCC3)n2-c2ccccc2)cc1Cl	-	-	-	26	-	-
N#Cc1ccccc1Cn1cc(/C=N/Nc2ccc([N+](=O)[O-])cn2)c2ccccc21	-	-	-	46	40	79
CC(C)c1cccc(-c2csc(C(C)(O)c3cccc(F)c3)n2)c1 (stereo not drawn)	-	-	.	.	.	.
Cc1noc(C)c1S(=O)(=O)Nc1ccccc1N1CCOCC1	-	-	-	.	.	.
CCOC(=O)c1ccc(NC(=O)CSc2nc3c(c(=O)n2C)SC(C)C3)cc1 (stereo not drawn)	-	-	-	-	.	.
O=C1CNC(=O)/C1=C\N1CCCCC1	-	-	-	29	-	-
CCCCC(=O)Nc1sc2c(c1C(=O)OCC)CCC(C=O)=C2Cl	-	-	-	26	38	45
O=c1c2ccccc2nc(/C=C/c2c[nH]c3ccccc23)n1CCO	-	-	-	26	-	-
COc1ccc(-c2csc(C(C#N)=C(O)CSc3nccn3C)n2)cc1OC	-	-	-	.	.	.
COc1ccc(-c2nc3cc(C)c(Br)c(C)n3c2Cc2ccccc2C(F)(F)F)cc1OC	-	-	.	.	.	.
COc1cccc(/C=C/C(=O)c2c(O)cc(C)oc2=O)c1O	-	-	-	26	-	-
COc1ccc(CNC(=O)c2ccc(-n3ccnc3)c3ccoc23)cc1OC	-	-	.	.	.	.
COc1ccc(NC(=O)N2CCN(c3nc4ccccc4n3C(C)C)CC2)cc1	-	-	-	-	.	.
O/N=C1\CCC\C1=C/c1ccco1	-	-	-	-	.	.
O=[N+]([O-])c1ccc(N/N=C/c2ccc(OCc3cccc4ccccc34)cc2)nc1	-	-	-	35	47	82
SMILES	ABHD5-PLIN5 inh	NOD2 RIPK2 PPI	TLR9-MyD88 block	TLR4 MyD88 comp	TLR4 MyD88 cnf	BLA inh HeLa
CNC[C@H]1Oc2ccc(NC(=O)Nc3ccccc3)cc2CC(=O)N([C@H](C)CO)C[C@H]1C	-	-	-	.	.	.
COc1cc(/C=C(/C#N)c2nc3ccccc3[nH]2)ccc1OCC(=O)Nc1ccccc1C	-	-	-	83	80	107
CCCCCn1nc(-c2ccccc2)c2nc3ccccc3nc21	-	-	-	44	52	63
COc1ccccc1-c1ccc([C@@H]2C[C@H]3[C@@H](CN2)CON3C)cc1	-	-	-	.	.	.
O=C(COC(=O)c1c2c(nc3ccccc13)/C(=C/c1ccco1)CC2)NC1CCCC1	-	-	-	45	45	69
COc1cccc(C(=O)NCCNc2nc3cc(C)cc(C)c3cc2C#N)c1	-	-	.	.	.	.
Cc1ccc(C)c(N2C(=N)S/C(=C\c3ccc(-c4ccccc4C(=O)O)o3)C2=O)c1	-	-	-	26	-	-
COc1ccccc1-c1nc(S(=O)(=O)c2ccccc2)c(N2CCOCC2)o1	22.4	-	-	.	.	.
Cn1ccc(-c2ccccc2)n1	-	-	-	-	.	.
O=C(CSc1nc2ccc(Cl)cc2[nH]1)NCc1ccco1	-	-	-	-	.	.
COc1ccc(-n2c(N)c(C(=O)NCc3ccco3)c3nc4ccccc4nc32)cc1OC	-	-	-	-	.	.
COc1ccc2cc(-c3ccccc3)c(=O)oc2c1	-	-	-	.	.	.
COc1ccc(OC)c(-n2c(-c3cccc(O)c3)n[nH]c2=S)c1	-	-	-	30	-	-
C=CCOc1nc(-c2ccncc2)nc2ccccc12	-	-	-	25	-	-
C=CCn1c(SCC(=O)NCC2CCCO2)nc2scc(-c3ccc(OC)cc3)c2c1=O (stereo not drawn)	-	-	-	.	.	.
Cc1ccc(-c2cc(C(=O)Nc3ccccc3C)c3ccccc3n2)o1	-	-	-	28	-	-
CC(C)(C)c1cc(NC(=O)c2cccnc2)no1	-	-	-	27	-	-
Nc1nc(-c2ccc([N+](=O)[O-])cc2)cc(=O)[nH]1	-	-	-	.	.	.
Cc1nc(NC(=O)COC(=O)c2cccs2)c(Cl)cc1Cl	-	-	-	.	.	.
O=C(CSc1nc2scc(-c3ccco3)c2c(=O)n1-c1ccccc1)N1CCOCC1	-	-	-	30	-	-
CCCNC(=O)C1(C)CCN(C(=O)COc2ccc(C(C)(C)C)cc2)C1 (stereo not drawn)	-	-	.	.	.	.
Cc1sc2nc(CN3CCC(C)CC3)nc(Cl)c2c1C	.	.	.	28	32	-
Cc1ccc2c(c1)c1c3n2CCN=C3CCC1	-	-	-	-	.	.
O=C(/C=C/c1ccc(O)cc1)c1ccccc1	-	-	-	.	.	.
O=C(O)CC/C(=N/NC(=O)c1cn(-c2ccccc2)nc1-c1ccccc1)C(=O)O	-	-	-	-	.	.
SMILES	ABHD5-PLIN5 inh	NOD2 RIPK2 PPI	TLR9-MyD88 block	TLR4 MyD88 comp	TLR4 MyD88 cnf	BLA inh HeLa
CNC(=O)c1cc2cccc(OC)c2oc1=O	-	-	-	-	.	.
COc1ccc(S(=O)(=O)Nc2ccc3c(c2)C(=O)N([C@@H](C)CO)C[C@H](C)[C@H](CN(C)S(=O)(=O)c2ccc(F)cc2)O3)cc1	-	-	-	.	.	.
CC(C)(C)C(=O)Cn1ncc(Br)c(Br)c1=O	-	-	-	36	-	-
O=C(CSc1nnc(CNC(=O)c2c(F)cccc2Cl)o1)c1ccccc1	-	-	-	27	-	-
Cc1ccc(S(=O)(=O)N2[C@H](CC(=O)c3cccc4ccccc34)OC[C@@H]2C)cc1	-	-	.	.	.	.
CCOC(=O)c1c(NC2=NS(=O)(=O)c3ccccc32)sc2c1CCC(C)C2 (stereo not drawn)	-	-	-	52	-	-
